Compound activity from PubChem BioAssay.
Compounds with a hit are over-represented: about 10% of the library has one in this group of screens.
HEK cytotox = kills HEK 293 cells | HEK 293 viability, ATP luminescence (CellTiter-Glo), 48-72 h | Potency, µM (series often up to 115 µM), without a hit: top-dose activity change, negative = cytotoxicity, hits mostly inhibitors | 6.6% of 94,000 active | AID 1345083; also: % is scaled to controls: 0 for no effect and ±100 for the full control effect; nearly all actives have a fitted effect of over 60% in size
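ATP-coupled CellTiter-Glo luminescence served as viability read-out, recorded 10 min after reagent addition at room temperature. HEK 293 cells, 250 cells/well, had been incubated with pintool-transferred compound for 48 or 72 hr at 37 degree Celsius.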
NPR1 antag = human Npr1 receptor antagonism | P16066 | HEK293 hNpr1 GloSensor cGMP, ANP-stimulated luminescence | Potency, µM (doses to about 46.3 µM), for the others: top-dose activity change, negative = inhibition, hits mostly inhibitors | 1.6% of 76,000 active; calls by dose curve; also: % is scaled to controls: 0 for no effect and ±100 for the full control effect; nearly all actives have a fitted effect of over 60% in size
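HEK293 cells stably expressing human Npr1 and cGMP GloSensor pGS-40F, loaded 2 h with 2% GloSensor reagent, given compound 30 min at room temperature. Luminescence read before and 20 min after 0.1 nM hNppA.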
NIH3T3 tox = kills NIH 3T3 cells | AID 1345082 | Potency, µM (top dose mostly 96.7 µM), inactives show at the top dose activity change, negative = cytotoxicity, actives largely listed as inhibitors | NIH 3T3 viability, CellTiter-Glo ATP luminescence, 48-72 h | 4.3% of 94,000 active; also: % is scaled to controls: 0 for no effect and ±100 for the full control effect; nearly all actives have a fitted effect of over 55% in size
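Luminescent ATP readout (CellTiter-Glo, 10 min RT) after 48 or 72 hr compound exposure of NIH 3T3 cells seeded at 400 cells/well in 1536-well format; quantitative HTS.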
FLuc inh-1 = blocks purified firefly luciferase enzyme activity | P08659 | Potency, µM (titrated, usually from 115 µM), most hits filed as inhibitors | AID 1347043 | purified P. pyralis luciferase, luminescence, biochemical | 2.5% of 76,000 active; also: % is scaled to controls: 0 for no effect and ±100 for the full control effect; nearly all actives have a fitted effect of over 65% in size
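Cell-free enzyme assay, 10nM P. pyralis luciferase, luciferin and ATP each at 10uM. Inhibition profiled over a 6-point titration, read as luminescence.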
GPT2 inh = blocks human glutamate pyruvate transaminase 2; Q8TD30; Recombinant GPT2, coupled pyruvate oxidase/HRP Amplex Red fluorescence; Potency, µM (top dose mostly 57.7 µM), for the others: at the highest dose activity change, negative = inhibition, hits mostly inhibitors; 0.25% of 100,000 active; AID 1671188; also: % is scaled to controls: 0 for no effect and ±100 for the full control effect; nearly all actives have a fitted effect of over 60% in size
Target sequence (Q8TD30 whole entry, looked up): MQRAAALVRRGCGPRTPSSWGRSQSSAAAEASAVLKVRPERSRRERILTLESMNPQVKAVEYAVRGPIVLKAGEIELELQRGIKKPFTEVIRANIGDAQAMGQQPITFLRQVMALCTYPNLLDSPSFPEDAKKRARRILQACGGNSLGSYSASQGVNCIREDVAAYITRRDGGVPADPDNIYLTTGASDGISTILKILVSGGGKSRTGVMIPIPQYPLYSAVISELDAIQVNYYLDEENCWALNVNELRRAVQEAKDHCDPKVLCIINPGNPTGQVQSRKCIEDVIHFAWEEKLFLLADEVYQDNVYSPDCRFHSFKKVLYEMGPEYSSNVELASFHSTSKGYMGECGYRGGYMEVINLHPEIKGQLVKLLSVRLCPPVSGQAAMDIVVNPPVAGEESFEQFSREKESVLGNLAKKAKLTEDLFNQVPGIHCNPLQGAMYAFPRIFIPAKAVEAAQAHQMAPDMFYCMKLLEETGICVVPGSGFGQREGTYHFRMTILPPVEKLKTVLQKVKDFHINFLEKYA
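Fluorescence of coupled pyruvate oxidase/HRP/Amplex Red system (50uM Amplex, 30 min, dark) reports pyruvate formed by GPT2. Enzyme reaction: 10ng/uL GPT2, 2mM L-alanine, 250uM a-KG, 30 min room temperature, pH 7.5; 50uM AOA control.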
FLuc SDR -ATP = binders stabilizing firefly luciferase, without ATP; shares compounds with FLuc inh-1; Purified FLuc-C-HiBiT, Nano-Glo HiBiT luminescence, no ATP; Potency, µM (doses to about 32.7 µM), inactives show top-dose activation (signal gain), usual class: activators; 7.8% of 1,300 active; also: nearly all actives have a fitted effect of over 55% in size
FLuc SDR ATP = stabilizes firefly luciferase with ATP present | AID 1963319 | shares compounds with FLuc inh-1 | Potency, µM (series often up to 32.7 µM), without a hit: at the highest dose activation (gain of signal), most hits filed as activators | purified FLuc-C-HiBiT + ATP, HiBiT complementation luminescence | 8.7% of 1,300 active;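 also: signal reports ligand binding via conformational change of the enzyme rather than luciferase catalysis; % of control where 0% means no effect; nearly all actives have a fitted effect of over 55% in size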
FLuc inh-2 = firefly luciferase enzyme inhibition. shares compounds with FLuc inh-1. purified FLuc-C-HiBiT enzyme, luciferin luminescence. Potency, µM (highest dose often 32.7 µM), for inactives: at the highest dose activity change, negative = inhibition, actives largely listed as inhibitors. 42% of 1,300 active; also: % is scaled to controls: 0 for no effect and ±100 for the full control effect; nearly all actives have a fitted effect of over 70% in size
Starred values were filed as active, the others as inactive; i = inactive; ? = inconclusive; . = no result shown; [ ] = dose if it differs, or a comment. Unless noted, calls follow the shape of the dose curve; as a rule, active = well fitted curve in the direction sought with a large enough effect; inconclusive = small, poorly fitted or top-dose-only effect, or another doubt; inactive = no such curve, though single readings can be large; an effect the other way counts as inactive or inconclusive. Potency is read from the fitted curve at half-maximal effect.

SMILES | HEK cytotox | NPR1 antag | NIH3T3 tox | FLuc inh-1 | GPT2 inh | FLuc SDR -ATP | FLuc SDR ATP | FLuc inh-2
CCCc1nn2cc(-c3ccc(C)c(C)c3)nc2s1 | . | . | . | . | . | ? | ? | 0.624µM*
CCOc1ccc(-c2cc3c(=O)n(CCNC(=O)c4cccc(N(C)C)c4)ccn3n2)cc1 | ? | -27.7% | -24.1% | 2.51µM* | i | 28.8% | ? | 3.94µM*
Cc1ccc(NC(=O)Nc2ccc(C)n(CC(=O)NC(C)c3cccnc3)c2=O)cc1 (centres undefined) | ? | -14.7% | -21.3% | 1.12µM* | i | 7µM* | ? | 1.57µM*
CN1CCCC2(Cc3ccccc3CN(C(=O)CCCC(=O)O)C2)C1 (centres undefined) | i | . | i | . | i | . | . | .
O=C(CC1CCOC2(CCN(C(=O)c3cccs3)CC2)C1)N1CCCC1 (centres undefined) | -8.3% | . | -17.1% | . | i | . | . | .
COc1ccccc1Nc1ccnc(N2CCC(NC(=O)c3cccc(Cl)c3)CC2)n1 | ? | . | ? | . | -1.2% | . | . | .
COCCNC(=O)[C@@H](C)C1CC[C@@]2(C)Cc3sc(CSc4ccccc4)nc3[C@@H](C)[C@@H]2[C@H]1O (some centres undefined) | ? | 11.2µM* | ? | 7.08µM* | 2.1% | 27.8% | ? | ?
COc1ccccc1NC(=O)Cn1c(C)ccc(NC(=O)Nc2ccc(C)cc2)c1=O | ? | ? | 22.4µM* | 0.631µM* | i | ? | ? | 0.7µM*
Cc1ccccc1CCNC(=O)c1ccc2c(c1)nc1n2CCOC1 | . | . | . | . | . | 12.4µM* | ? | 4.95µM*
Cc1cc(-c2cc3c(cn2)CN(Cc2cccs2)CCN3)ccn1 | 89.1µM* | -21.3%[70.6 µM] | ? | 6.31µM* | -3.8%[88.5 µM] | 32.3%[49.3 µM] | ? | 11.4µM*
CCOc1ccc(-c2cc3c(=O)n(CCNC(=O)c4ccc(F)c(F)c4)ccn3n2)cc1 | i | 1.5% | i | i | i | . | . | .
O=C1CCc2cc(NC(=O)c3n[nH]c4ccccc34)ccc2N1 | ? | -26.2% | ? | 2.82µM* | -0.8% | ? | ? | 3.13µM*
O=C(NCc1ccccc1F)C1CCN(C(=O)c2ncn3c2COC(c2ccccc2)C3)CC1 (centres undefined) | 5.0% | -0.1% | -1.4% | 10µM* | i | 14.9% | ? | 3.51µM*
C[C@@H]1C(=O)O[C@H]2[C@H]1CC[C@@]1(C)Cc3sc(NC(=O)c4ccncc4)nc3[C@@H](C)[C@H]21 | 56.2µM* | ? | ? | 0.501µM* | ? | ? | ? | 0.57µM*
CCNC(=O)N1CC(C(=O)NCc2cccc(F)c2)CC(c2ccc(F)c(C)c2)C1 (centres undefined) | ? | -1.7% | ? | i | 1.9% | . | . | .
COc1ccccc1CC(=O)N1CCC2(CC1)NC(=O)N(Cc1ccc(F)cc1)C2=O | -23.5% | -17.7% | ? | i | i | . | . | .
CCCC1c2nccn2CCCN1C(=O)c1cocn1 (centres undefined) | -7.2% | -4.2% | -10.3% | i | 0.6% | . | . | .
CC(NC(=O)C1CCN(C(=O)c2ncn3c2COC(c2ccccc2)C3)CC1)c1ccc(F)cc1 (centres undefined) | 4.8% | -7.6% | 0.4% | 12.6µM* | i | 13.3% | ? | 4.95µM*
COc1cccc(CC2(CO)CCCN(c3nnnn3-c3ccccc3)C2)c1 (centres undefined) | ? | -7.2% | ? | i | -5.2% | . | . | .
CC(C)NC(=O)C1=NOC2CN(C(=O)C3CC3)CC12 (centres undefined) | -6.4%[172 µM] | . | -9.2%[138 µM] | . | 3.9%[88.5 µM] | . | . | .
OC1CCOC2(CCN(Cc3ccccc3OC(F)(F)F)CC2)C1 (centres undefined) | -1.3% | -3.0% | 2.0% | i | i | . | . | .
CN(C)C(=O)c1ccc(OC2CCN(C(=O)C3CC3)CC2)nc1 | -3.7% | 2.5% | i | i | i | . | . | .
CC(=O)N1CCN(C(=O)C[C@@H]2CCNC[C@@H]2Cc2cc(COc3ccccc3)on2)CC1 | -7.2% | -2.4% | -18.9% | i | 0.6% | . | . | .
O=C(Nc1cccc(F)c1)Nc1cccc(-c2ccc(N3CCCCC3)nn2)c1 | ? | 7.94µM* | 31.6µM* | 0.398µM* | i | 9.89µM* | ? | 0.989µM*
COC(=O)[C@H](NC(=O)[C@@H]1C[C@H](NC(=O)Nc2ccc(OC)cc2)CN1C(=O)c1cccn1C)C(C)C | -12.7% | -1.0% | 0.0% | i | 0.2% | . | . | .
SMILES | HEK cytotox | NPR1 antag | NIH3T3 tox | FLuc inh-1 | GPT2 inh | FLuc SDR -ATP | FLuc SDR ATP | FLuc inh-2
Cc1ccc(NC(=O)C2CCN(C(=O)c3ncn4c3COC(c3ccc(F)cc3)C4)CC2)c(F)c1 (centres undefined) | -1.2% | -1.9% | i | 12.6µM* | i | 14.5% | ? | ?
COc1ccc(NC(=O)N2CCc3c(C(=O)Nc4ccc5c(c4)OCO5)cccc32)cc1 | ? | 12.6µM* | -20.9% | 2.82µM* | i | 15.1% | 1.24µM* | 0.881µM*
O=C(N[C@H]1CC[C@H](Nc2nccc(-c3cccnc3)n2)C1)c1ccc(O)cc1 | ? | 0.7% | ? | i | i | . | . | .
Cc1cc(-c2cccc(COc3ccc4c(cnn4CC[S+](C)(=O)[O-])c3)c2)ccn1 | 25.1µM* | 10µM* | 25.1µM* | 12.6µM* | -3.8%[88.5 µM] | 20.2%[49.3 µM] | 12.1%[49.3 µM] | ?
Cc1cc(C(=O)N2CC(F)(F)C[C@H]2c2nc(C)no2)on1 | 3.2% | -0.1% | i | i | -6.1% | . | . | .
COc1ccc(-c2cnc3[nH]cc(CC(=O)N4CCN(c5ccccn5)CC4)c3c2)cc1 | 79.4µM* | ? | ? | 7.08µM* | -17.0%[88.5 µM] | 24.2%[49.3 µM] | 15.2%[49.3 µM] | ?
CC1=C[C@@H](CNC(=O)CCC(=O)O)[C@H](C(C)C)C[C@H]1CC(=O)NCc1cccnc1 | -8.6%[172 µM] | -1.1%[70.6 µM] | -3.4%[138 µM] | i | -3.9%[88.5 µM] | . | . | .
CCOc1ccc(-c2cc3c(=O)n(CCNC(=O)c4ccncc4)ccn3n2)cc1 | ? | -16.8% | -6.1% | 6.31µM* | -0.7% | ? | ? | 3.51µM*
COc1ccccc1C(=O)N1CCC(Cc2nc(C(C)C)no2)CC1 | ? | -4.3% | -20.4% | i | -6.1% | . | . | .
CC(C)n1cnnc1CC1CCN(C(=O)Nc2ccc3c(c2)OCCO3)CC1 | i | -14.5% | 3.1% | 7.94µM* | i | 25.8% | ? | 9.89µM*
O=C(C1CCN(C(=O)N2CC3CC(C2)[C@H]2CCCC(=O)N2C3)CC1)N1CCOCC1 (some centres undefined) | 13.3% | -1.0% | i | i | i | . | . | .
